From PubChem BioAssay
Shiga toxin inh – A qHTS for Small Molecule Inhibitors of Shiga Toxin. inhibition, % at 38.7 µM. Vero cells, Shiga toxin protein synthesis inhibition reporter. AID 2315, 2010. actives 9.2% (n = 290,000); in the data active = inhibition mostly above about 28%, no sharp cut-off; inactive = mostly below about 43%; also: 0% is about no effect
HCMV antiviral – qHTS Assay for inhibitors of the human cytomegalovirus (HCMV). HFF cells, HCMV-luciferase reporter, 72 h; active compounds read low. activity change, negative = inhibition, % at 57.5 µM. actives 4.5% (n = 410,000); in the data active = activity change below about -60%; inconclusive = no clear call, values can overlap the other calls; inactive = above about -39%; also: % is scaled to controls: 0 for no effect and ±100 for the full control effect
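Compounds were evaluated in HFFs infected with an HCMV luciferase reporter virus (MOI 1 PFU/cell). Luciferase in lysates collected 72 h post infection served as the replication measure.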
Pf growth 48h – Primary qHTS for delayed death inhibitors of the malarial parasite plastid, 48 hour incubation | actives 5.9% (n = 310,000) | AID 504832, 2011 | Potency, µM (series often up to 28.7 µM), without a hit: top-dose activity change, negative = inhibition, most hits filed as inhibitors | P. falciparum luciferase growth in erythrocytes, 48 h; also: potency is read from the fitted curve at half-maximal effect; % is scaled to controls: 0 for no effect and ±100 for the full control effect
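Parasite viability was followed by luminescence of a genomically integrated firefly luciferase. Cultures held 0.1% parasitemia at 2% hematocrit (final), incubated under 5% CO2 at 37 C.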
Pf growth 96h – Primary qHTS for delayed death inhibitors of the malarial parasite plastid, 96 hour incubation; P. falciparum luciferase reporter growth, 96 h; Potency, µM (top dose mostly 28.7 µM), without a hit: at the highest dose activity change, negative = inhibition, hits mostly inhibitors; actives 6.9% (n = 320,000); AID 504834, 2011; also: potency is read from the fitted curve at half-maximal effect; % is scaled to controls: 0 for no effect and ±100 for the full control effect
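Two parasite generations (96 h, 37 C, 5% CO2) of compound exposure in infected erythrocytes (0.05% parasitemia, 2% hematocrit). Luciferase-reporter P. falciparum; decreased luminescence indicates inhibited growth, aimed at apicoplast-acting delayed death.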
CHX counter – Cycloheximide Counterscreen for Small Molecule Inhibitors of Shiga Toxin; cell reporter, cycloheximide protein synthesis inhibition counterscreen; max response, %; actives 12% (n = 300,000); in the data active = max response mostly above about 13%, no sharp cut-off; inactive = mostly below about 14%; also: read at 38.3 µM for the half of the compounds with a filed dose; 0% is about no effect
HCV inhibitor – qHTS Assay for Inhibitors of Hepatitis C Virus (HCV); Huh7.5.1 HCVcc-Cre infection, luciferase reporter, 44 h; Potency, µM (titrated, usually from 41.8 µM), for the others: top-dose activity change, negative = inhibition, hits mostly inhibitors; actives 3.4% (n = 340,000); AID 651820, 2012; also: potency is read from the fitted curve at half-maximal effect; % is scaled to controls: 0 for no effect and ±100 for the full control effect
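Reporter virus HCVcc-Cre (~0.5 moi) infects cells exposed to compound; seeding density 1,000 cells/well with 4 h settling beforehand. Luminescence, 15 sec read, taken 44 h post-infection following a 15 min RT substrate incubation.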
* = called active by the depositor. In the library only some 21% were active in any assay of this set; here they are far more common. Unless noted, calls follow the shape of the dose curve; as a rule, active = well fitted inhibition curve with a large enough effect; inconclusive = small, poorly fitted or top-dose-only effect, or another doubt; inactive = no such curve, though single readings can be large or run the other way.

How did Cc1c(C(=O)N2CCN(C(c3ccccc3)c3ccccc3)CC2)oc2ccccc12 do in these assays?
HCMV antiviral: -22.7; Pf growth 48h: 6.57µM*; Pf growth 96h: 14.7µM*; HCV inhibitor: inconclusive

How did Cc1ccc(-n2nc3c(c2NC(=O)c2c(-c4ccccc4Cl)noc2C)CSC3)cc1 do in these assays?
Shiga toxin inh: -3.2; Pf growth 48h: 13.1µM*; Pf growth 96h: 20.1%; CHX counter: 20.9; HCV inhibitor: -24.4%

What do the screens show for `COc1ccc2[nH]c3c(c2c1)CCN1C(=O)C(CC(=O)NC(C)(C)C)C[C@H](C(=O)N2CCCCC2)[C@@]31CCc1ccccc1` (stereo partly drawn)?
HCMV antiviral: -36.9; HCV inhibitor: 2.8%

What do the screens show for `Cc1ccc(N2C(=O)c3ccc(N)cc3C2=O)cc1`?
Shiga toxin inh: 66.7*; HCMV antiviral: -14.4; Pf growth 48h: 203.1%; Pf growth 96h: -16.8%; CHX counter: 29.8*; HCV inhibitor: -12.1%

What do the screens show for `O=c1cc(CSc2nnc(COc3cccc4ccccc34)o2)c2ccccc2[nH]1`?
Shiga toxin inh: -2.9; HCMV antiviral: 0.0; Pf growth 48h: 79.4%; Pf growth 96h: 11.7µM*; CHX counter: 0.6; HCV inhibitor: 3.3%

How did Cc1ccnc(NC(=O)Nc2ccc3c(c2)OCO3)c1 do in these assays?
Shiga toxin inh: 74.3*; HCMV antiviral: -25.2; Pf growth 48h: inactive; Pf growth 96h: 23.4%; CHX counter: 26.7*; HCV inhibitor: 19.4%

What do the screens show for `CCOC(=O)c1cc(C(=O)c2cc(Br)ccc2O)coc1=N`?
Shiga toxin inh: 9.6; HCMV antiviral: -10.3; Pf growth 48h: -11.8%; Pf growth 96h: -19.3%; CHX counter: -6.1; HCV inhibitor: 10.0%

How did O=C(CN1CCc2ccccc2C1)c1cccs1 do in these assays?
Shiga toxin inh: 81.6*; HCMV antiviral: 15.8; Pf growth 48h: inconclusive; CHX counter: 48.7*; HCV inhibitor: 5.4%

How did COc1cccc(CNC(=O)CSC2=Nc3ccccc3N=C(c3ccc(F)cc3)C2)c1 do in these assays?
HCMV antiviral: -24.8

How did O=C(CCN=C1NS(=O)(=O)c2ccccc21)OCc1ccccc1 do in these assays?
HCMV antiviral: -10.2; Pf growth 48h: 6.0%; Pf growth 96h: -4.6%; HCV inhibitor: 12.0%

How did Cc1ccc(OCc2cc(C(=O)N3CCC(c4ccccc4Cl)C3)no2)cc1C (stereo not drawn) do in these assays?
Shiga toxin inh: 72.8*; HCMV antiviral: 62.7; Pf growth 48h: 32.0%; Pf growth 96h: inconclusive; CHX counter: 62.6*; HCV inhibitor: inconclusive

How did Cc1ccc(NC(=O)NCc2ccco2)cc1[N+](=O)[O-] do in these assays?
HCMV antiviral: -32.1

How did COc1ccc(C2CCCN2C(=S)Nc2cccc(C)c2C)cc1OC (stereo not drawn) do in these assays?
Shiga toxin inh: 52.8; HCMV antiviral: -31.2; Pf growth 48h: 11.7µM*; Pf growth 96h: inconclusive; CHX counter: -1.0; HCV inhibitor: -17.7%

How did Cc1nc(NC(=O)c2ccc(Br)o2)sc1C do in these assays?
Shiga toxin inh: 62.9*; HCMV antiviral: 101.6; Pf growth 96h: 188.4%; CHX counter: 44.8*; HCV inhibitor: -16.1%

Results for COc1ccc(CN(C(=O)c2snc(C(N)=O)c2N)C(C(=O)NC2CCCC2)c2ccco2)cc1 (stereo not drawn) ?
Shiga toxin inh: -3.1; HCMV antiviral: -12.4; Pf growth 48h: inconclusive; Pf growth 96h: inconclusive; CHX counter: -2.8; HCV inhibitor: -25.9%

Results for CCCNC(=O)c1ccc(N2CC3CC(C2)c2cccc(=O)n2C3)c(NC(=O)Nc2ccc(CC)cc2)c1 (stereo not drawn) ?
Shiga toxin inh: 17.5; HCMV antiviral: 0.0; Pf growth 48h: inconclusive; Pf growth 96h: 5.3%; CHX counter: -3.1; HCV inhibitor: -12.1%

What do the screens show for `Cc1ccc(CC(=O)Nc2ccc(C(=O)N3CCCCC3)cc2)cc1`?
Shiga toxin inh: 22.2; HCMV antiviral: -8.1; Pf growth 48h: 45.5%; Pf growth 96h: 1.4%; CHX counter: 8.5; HCV inhibitor: 4.3%

How did O=C1NC[C@@H](Cc2cccc3ccccc23)N(CCc2cccc(F)c2)C1=O do in these assays?
HCMV antiviral: 5.0

Results for CCCCn1c(C)cc2c(c1=O)C1O[C@](c3ccc(OC)cc3)(Cc3cc(OC)c(OC)cc31)O2 ?
Shiga toxin inh: inactive; Pf growth 48h: inconclusive; Pf growth 96h: 1.51µM*; CHX counter: 15.3*

How did O=C(N/N=C/c1ccc2nccnc2c1)c1ccccc1O do in these assays?
Shiga toxin inh: 24.4; HCMV antiviral: 15.5; Pf growth 48h: 95.0%; Pf growth 96h: 70.8%; CHX counter: 15.5*

Results for CC(C)=CCN1CCN(Cc2nc(-c3ccccc3)cs2)CC1CCO (stereo not drawn) ?
Shiga toxin inh: 15.2; HCMV antiviral: -25.2; Pf growth 48h: 0.0%; Pf growth 96h: 16.4%; CHX counter: 7.6; HCV inhibitor: -16.3%

How did O=C1CCC(C(=O)Nc2cccc(Oc3ccccc3)c2)=NN1 do in these assays?
Shiga toxin inh: 16.0; HCMV antiviral: inconclusive; Pf growth 48h: -15.4%; Pf growth 96h: inconclusive; CHX counter: 14.7*; HCV inhibitor: 0.0%

How did O=C(NCc1ccc(F)cc1)C1CCN(S(=O)(=O)c2ccc(Cl)cc2)CC1 do in these assays?
Shiga toxin inh: -5.2; HCMV antiviral: -25.9; Pf growth 48h: 3.7µM*; Pf growth 96h: -22.7%; CHX counter: 0.6; HCV inhibitor: 19.3%

What do the screens show for `N/C(=N\OC(=O)Cc1cccs1)c1ccccc1`?
Shiga toxin inh: 59.2*; HCMV antiviral: 5.7; Pf growth 48h: 103.8%; Pf growth 96h: 38.9%; CHX counter: 27.9*; HCV inhibitor: 9.8%

How did OC[C@@H](O)C(O)[C@H](O)[C@@H](O)CO (stereo partly drawn) do in these assays?
Shiga toxin inh: -3.1; CHX counter: -2.8

Results for CCC(C)c1ccc(NC(=S)NCCn2cc(Cl)cn2)cc1 (stereo not drawn) ?
Shiga toxin inh: 13.8; HCMV antiviral: 114.7; Pf growth 48h: 9.28µM*; Pf growth 96h: inconclusive; CHX counter: 8.1; HCV inhibitor: -11.6%

How did Cc1cc(-c2ccc(NS(=O)(=O)c3ccccc3)c(C)c2)ccc1NS(=O)(=O)c1ccccc1 do in these assays?
HCMV antiviral: 15.4; HCV inhibitor: 8.91µM*

How did CCCCCC(=O)Nc1nc(C)c(-c2csc(Nc3ccc(Cl)cc3)n2)s1 do in these assays?
Shiga toxin inh: 6.6; HCMV antiviral: inconclusive; Pf growth 48h: 14.7µM*; Pf growth 96h: inconclusive; CHX counter: 1.1; HCV inhibitor: -21.6%
